Screen size: about 48,000 compounds; about 13,000 (27%) showed an effect of 50% or more. The list shows a part of the results.
test system: Wolbachia pipientis; assay: Anti-Wolbachia Cell-Based Screen; assay type: functional; parameters: scale not given: in the data most compounds retested in dose-response had high values; settings: 5 µM

| Structure (SMILES) | Percent Effect [%] |
| --- | --- |
| COCCc1nc(CSc2ccncc2)n(C)n1 | -10.21 |
| COc1ccccc1[C@@H]1CN(Cc2c(C)noc2C)C[C@H]1C(=O)O | -13.6 |
| CCOc1c(Br)cc(/C=C/c2ncc(C(=O)O)s2)cc1OC | 109.6 |
| CN(CC1CCCN1C)c1nccc(C2CCCC2)n1 (stereo not given) | 25.37 |
| Cc1nc(NC(=O)c2cccnc2N2CCOCC2)sc1C | -47.07 |
| CN(CC(=O)N1CC(C)(C)[C@](O)(C2CC2)C1)Cc1cccnc1 | -2.465 |
| Cc1n[nH]c(C)c1CCCNCc1cn(CCC(N)=O)c2ccccc12 | -2.861 |
| Cn1ccnc1CN1CCCC(CO)(CCc2ccccc2)C1 (stereo not given) | 4.446 |
| COc1ccccc1CC1CCN(C(=O)CCc2ccccn2)CC1 | -10.18 |
| CNS(=O)(=O)c1cccc(CNC(=O)c2cnn(C)c2C)c1 | -2.681 |
| Cn1ncc2c(=O)[nH]c(N3CCCC3c3cccs3)nc21 (stereo not given) | 2.416 |
| O=C(C1CCC1)N1CCN(C(=O)c2cnccn2)[C@H]2CS(=O)(=O)C[C@H]21 | -11.57 |
| Cc1ccc2c(c1)N(C(=O)c1c[nH]c(C)cc1=O)CC(C)O2 (stereo not given) | 67.22 |
| O=C(O)c1ccnc(-c2ccnc(NCCc3ccc(F)cc3)n2)c1 | -8.109 |
| O=C(O)C(F)(F)F.O=C(c1ccc(F)cc1)N1CCC2(CC1)CC(N1CCOCC1)C2 | 98.46 |
| COc1ncnc(N)c1CNCCc1ccc(-n2cccn2)cc1 | 93.72 |
| CN(c1ccncn1)C1CC2(CCN(C(=O)CCc3cccs3)C2)C1 (stereo not given) | -6.442 |
| CCCN(Cc1cnn(C)c1)S(=O)(=O)c1cc(C)cc(F)c1 | 91.35 |
| Cc1ccc(CN(C)C(=O)c2cc3c(c(S(N)(=O)=O)c2)CCC3)o1 | -13.85 |
| CCNc1ncc(C(=O)N[C@H]2CC[C@H](n3cnnc3)CC2)cn1 | -5.329 |
| O=C(c1csc(-c2ccccn2)n1)N1CCCC1Cn1cccn1 (stereo not given) | 108.1 |
| COC(=O)c1ccc2ccn(CC3CCNC3)c(=O)c2c1 (stereo not given) | -6.108 |
| CC(=O)c1ccc(N2CCN(C(=O)c3cc(C(C)C)nn3C)CC2)cc1 | -2.718 |
| CCC(C)(NCC(=O)NC(C)C)c1nc(C)cs1 (stereo not given) | 4.424 |
| CCCNC(=O)C(C)NC(=O)CCc1ccccc1Br (stereo not given) | -13.88 |

| Structure (SMILES) | Percent Effect [%] |
| --- | --- |
| COc1c(CNC2CCOc3c(F)cccc32)c(C)nn1C (stereo not given) | -5.109 |
| Cc1cc(=O)n2nc(Oc3ccc(F)c(F)c3)sc2n1 | 78.71 |
| CCC(Nc1cccc(OC)c1)C(=O)N(CCOC)Cc1cnn(C)c1 (stereo not given) | -17.99 |
| CN(C)CCN1CC(C(=O)N2CCC(c3nccn3C)CC2)CC1=O (stereo not given) | 2.201 |
| O=C(NC1CCN(c2cccc(C(F)(F)F)n2)CC1)C1CC1 | -2.588 |
| Cc1nc(C2CCCN(C(=O)c3ccc(OCC4CC4)nc3)C2)no1 (stereo not given) | 97.67 |
| O=C(O)c1c(-c2ccncc2)ncc2c1CCN(Cc1ccco1)C2 | 103.7 |
| Cc1nc(C)n(CC2CCCCN2Cc2ncc(C(C)(C)C)o2)n1 (stereo not given) | 8.215 |
| CCc1nc(C)sc1CN1CCc2[nH]nc(-c3ccc(F)c(F)c3)c2C1 | 80.67 |
| CCN(CC)C(=O)[C@@H]1C[C@H](NC(=O)c2cccn2C(C)C)CN1C | 0.9655 |
| CCc1nc(CN2CCCN(C(=O)C3CCOCC3)CC2)cs1 | -0.509 |
| CN(C)c1ccc(CCNC(=O)C2CCC(=O)N(C3CCCC3)C2)cc1 (stereo not given) | -1.429 |
| CCC(CO)N(Cc1ccco1)C(=O)c1ccc(F)cc1Cl (stereo not given) | -20.92 |
| CN(C)C(=O)c1cccnc1SCc1ccccc1C#N | 100.1 |
| O=C1C[C@H]2[C@H](CCN2C(=O)c2ccno2)N1CC1CC1 | 88.14 |
| CC1CN(CC(=O)NC(=O)NCc2cccs2)CCN1CC(F)(F)F (stereo not given) | 103.7 |
| Cc1ccc(-c2nc(C3CCN(C(=O)c4cnn(C)c4)CC3)no2)cn1 | 103.5 |
| CN(CC(=O)N1CCC(Oc2ccc(C(F)(F)F)cn2)CC1)S(C)(=O)=O | 103.2 |
| O=C(C[S+]([O-])Cc1ccc(Cl)cc1Cl)N1CCc2sccc2C1 (stereo not given) | -26.03 |
| O=C(NCc1cccs1)C1CCN(c2cc(-n3ccnc3)ncn2)CC1 | -1.807 |
| N#Cc1ccc(NCc2cc3n(n2)CCCN(C(=O)C2CCC2)C3)nc1 | 102.7 |
| CSC(C)C(=O)NCc1ccc(-n2cncn2)nc1 (stereo not given) | -9.599 |
| NC(=O)C1=NC2=NS(=O)(=O)c3ccccc3N2N1Cc1ccccc1Cl | -9.423 |
| CC(C)c1cc(CN2CCC(N)CC2)on1 | 102.3 |
| Cc1ccc(NC(C)C(=O)NCc2cccs2)cc1C (stereo not given) | -16.27 |

| Structure (SMILES) | Percent Effect [%] |
| --- | --- |
| Cc1cc(C)c2nc(C)cc(C(=O)NCc3csc(N(C)C)n3)c2c1 | -46.67 |
| O=C(O)C(F)(F)F.O=C(c1cc(C2CC2)on1)N1C[C@@H]2COC[C@]2(COc2cccnc2)C1 | 101.2 |
| CC(C)n1cnnc1CCNCc1cn(CCC(N)=O)c2ccccc12 | -8.335 |
| COc1ccc(NC(=O)Cn2nc(C)ccc2=O)cc1OC | 11.2 |
| O=C(O)C(F)(F)F.O=C(c1cccc(F)c1)N1CC[C@H]2[C@H]1CCN2CC1CCOCC1 | -10.34 |
| Cc1ncccc1NC(=O)[C@@H]1CCO[C@@H]2CCN(c3ccncn3)C[C@H]21 | 113.9 |
| COC(=O)c1oc(CNC(C)(C)c2ccc3c(c2)OCCO3)cc1C | -6.562 |
| O=C(NC1CCCC1)C1Cc2nc(-c3ccsc3)sc2N1CC1CC1 (stereo not given) | 63.55 |
| Cc1cccc(N2CCN(C(=O)CN3CCN(CCO)CC3)CC2)c1 | -11.5 |
| Cc1cccc(-c2nc(CNC3CCc4nc(C)nn4C3)no2)c1 (stereo not given) | 111 |
| Cc1cc(C)n(CCCN(C)C(=O)[C@H]2CCCO2)n1 | -6.91 |
| CNC(=O)c1cccc(NCC(=O)Nc2cc(C)nn2C)c1C | 11.4 |
| O=C(O)C(F)(F)F.c1csc(CN2CCCn3cnc(COCC4CC4)c3C2)c1 | -4.67 |
| N#Cc1ccc(OCCCN2CCc3cncnc3C2)cc1 | -6.561 |
| Cc1cccc(C(=O)NCC(O)c2ccc(F)cc2F)c1 (stereo not given) | 14.48 |
| Cc1nnc(CSc2ccccn2)o1 | -5.067 |
| COCCC(=O)N1Cc2cnc(Cc3ccc(OC)cc3)nc2C1 | -12.22 |
| COc1cc(CNCCc2nc(C)cs2)cc2c1OCCO2.Cl | -10.19 |
| Cc1cc(C)n(CC(=O)N2CCC(c3nc(C)no3)CC2)n1 | -3.198 |
| COc1ccc(F)cc1C(C(=O)O)N1CCSCC1 (stereo not given) | -3.942 |
| CC(NC(=O)Cc1ccccc1F)(C(N)=O)c1cccc(Cl)c1 (stereo not given) | 85.68 |
| CCCS(=O)(=O)NCc1ncc(C)c(OC)c1C | 21.89 |
| OCCN1CCC(CNCc2ccc(N3CCCCC3)cc2)CC1 | -10.73 |
| CC(=O)N1CC2(CCN(Cc3ccc(Cl)cc3)C2)Cc2ccccc21 (stereo not given) | 116.3 |
| CSCC[C@H](N)C(=O)NCc1cc2n(n1)CCCN(C1CCCCC1)C2 | -4.094 |

| Structure (SMILES) | Percent Effect [%] |
| --- | --- |
| COCCNC(=O)CSc1nnc(OC(C)C)s1 | 5 |
| CCNC(=O)[C@@H]1C[C@H](NC(=O)c2cncnc2C)CN1CCCSC | -8.18 |
| CC(C(=O)N1CCOCC1)S(=O)(=O)Cc1noc(C(C)(C)C)n1 (stereo not given) | -4.281 |
| CCCc1noc(CN2CCC(C(=O)Nc3cnn(CC)c3)CC2)n1 | 112.1 |
| CSCC(C)N(C)S(=O)(=O)c1ccc(Cl)cc1C#N (stereo not given) | -5.71 |
| O=C(CCCn1cncn1)NC1(c2cccc(Br)c2)CC1 | -89.93 |
| Fc1ccc(CNCc2cc(Br)c3c(c2)OCO3)cc1 | -17.14 |
| Cc1ccc(N2CCCC(NC(=O)Cc3csc(C)n3)C2=O)cc1 (stereo not given) | -8.265 |
| COCC(=O)N1CCCCC1c1nc(C)c2c(n1)N(CC1CC1)C(=O)C2 (stereo not given) | 105.7 |
| Cc1ccc(F)cc1S(=O)(=O)N(C)CC(N)=O | 2.56 |
| C[C@@H](NC(=O)c1cccnc1)c1onc(-c2ccccc2)c1C(=O)O | -0.5339 |
| Brc1ccc(NCCCOC2CCOCC2)nc1 | 3.889 |
| CCCSCC(=O)N1CCC2(CC1)CC(c1ccccc1)CN(C)C2 (stereo not given) | -4.07 |
| Clc1ccccc1-c1nc(CNC2CCc3ncnn3C2)co1 (stereo not given) | 83.87 |
| Cc1noc(CCCC(=O)Nc2cc(C(F)(F)F)c[nH]c2=O)n1 | 11.68 |
| CC(C)Oc1ccc(CNC(=O)c2cc(C(N)=O)cs2)cc1F | -0.429 |
| COCCC(=O)N1Cc2nc3c(C)c(-c4cccs4)nn3c(O)c2C1 | 108.4 |
| Cc1ccc(C)c(S(=O)(=O)N2CCN(C)C3(CCC(=O)N(C)CC3)C2)c1 (stereo not given) | -7.559 |
| CCC(=O)N1CCC(Oc2ccc(C(=O)NCCN(C)C)cc2Cl)CC1 | 19.63 |
| Cn1cnnc1-c1cncc(NCc2cccc3c2OC(C)(C)C3)c1 | -16.61 |
| c1ccc(CCN2CCCC2c2cncc(Nc3nncs3)n2)cc1 (stereo not given) | 77.51 |
| Cc1ccc(S(=O)(=O)N2CCCCC(N3CCN(C)CC3)C2)cc1F (stereo not given) | -10.96 |
| COc1ccc(CN(C)C2CCN(C(=O)C(C)C)CC2)c2cccnc12 | -16.31 |
| O=C(NCc1cccnc1)[C@@H]1CC[C@@H]2[C@@H](CCN2c2ncccn2)O1.O=C(O)C(F)(F)F.O=C(O)C(F)(F)F | 3.562 |
| Cc1noc(C)c1-c1cc(CC2CCN(C(=O)c3cc[nH]n3)C2)ncn1 (stereo not given) | 98.42 |

— ChEMBL document CHEMBL3988442, “University of Dundee, Small-Polar-MMV Screening Library” (2021)
